The full data set covers some 8,800 targets. This sample favours those with a hit. About 0.5% of all pairs of compound and target were hits.
Legend:
Assay in all cases: log2 fold change, soluble protein after heating vs DMSO (PISA); higher = thermal stabilisation; K562 lysate, 10 uM; active = over 0.2 and 3.5 SD of the protein, either way, in both replicates (recomputed)
vemurafenib = compound: CCCS(=O)(=O)Nc1ccc(F)c(C(=O)c2c[nH]c3ncc(-c4ccc(Cl)cc4)cc23)c1F [vemurafenib]
In short: (§1)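 Thermal stability, expressed as log-two fold change relative to solvent controls, is given from duplicates. Crude K562 extract in PBS pH 7.4 with 1 mM MgCl2, at 1 mg/mL protein, was treated with 10 μM compound for 30 min and heated in aliquots for 3 min across 48°C-58°C. After pooling, adjustment to 0.5% NP-40 at 4°C and centrifugation at 21,000xg for 90 min, supernatant protein was measured by TMTpro 16plex LC-MS/MS with channel sums equalised.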

[1] = compound: CCCS(=O)(=O)Nc1ccc(F)c(C(=O)c2c[nH]c3ncc(Cl)cc23)c1F
In short: as §1

barasertib = compound: CCN(CCCOc1ccc2c(Nc3cc(CC(=O)Nc4cccc(F)c4)[nH]n3)ncnc2c1)CCOP(=O)(O)O [barasertib]
In short: as §1

[2] = compound: CC[C@@H]1C(=O)N(C)c2cnc(Nc3ccc(C(=O)NC4CCN(C)CC4)cc3OC)nc2N1C1CCCC1
In short: as §1

volasertib = compound: CC[C@@H]1C(=O)N(C)c2cnc(Nc3ccc(C(=O)N[C@H]4CC[C@H](N5CCN(CC6CC6)CC5)CC4)cc3OC)nc2N1C(C)C [volasertib]
In short: as §1

[3] = compound: CCn1c(C(=O)N(C2CC2)C2CC2)cc2c3c(ncn3C)c(Nc3cc(C)n(C)n3)nc21
In short: as §1

[4] = compound: CCn1cc(-c2ccnc3[nH]c(-c4cccc(CN(C)C)c4)cc23)c(-c2ccc(NC(=O)N(C)C)cc2)n1
In short: as §1

[5] = compound: CN1CCC(CNc2ccc3ncc(-c4cccc(OC(F)(F)F)c4)n3n2)CC1
In short: as §1

saracatinib = compound: CN1CCN(CCOc2cc(OC3CCOCC3)c3c(Nc4c(Cl)ccc5c4OCO5)ncnc3c2)CC1 [saracatinib]
In short: as §1

sotrastaurin = compound: CN1CCN(c2nc(C3=C(c4c[nH]c5ccccc45)C(=O)NC3=O)c3ccccc3n2)CC1 [sotrastaurin]
In short: as §1

alvocidib = compound: CN1CC[C@H](c2c(O)cc(O)c3c(=O)cc(-c4ccccc4Cl)oc23)[C@H](O)C1 [alvocidib]
In short: as §1

Tubastatin A = compound: CN1CCc2c(c3ccccc3n2Cc2ccc(C(=O)NO)cc2)C1 [Tubastatin A]
In short: as §1

[6] = compound: CNC(=O)C1=CC=CC=C1NC2=NC(=NC=C2Cl)NC3=C(C=C(C=C3)N4CCOCC4)OC
In short: as §1

defactinib = compound: CNC(=O)c1ccc(Nc2ncc(C(F)(F)F)c(NCc3nccnc3N(C)S(C)(=O)=O)n2)cc1 [defactinib]
In short: as §1

[7] = compound: CNc1nc(-c2ccc3c(N)n[nH]c3c2)cc(N2C[C@@H](C(=O)NC3CCCCC3)CC[C@H]2C)n1
In short: as §1

encorafenib = compound: COC(=O)N[C@@H](C)CNc1nccc(-c2cn(C(C)C)nc2-c2cc(Cl)cc(NS(C)(=O)=O)c2F)n1 [encorafenib]
In short: as §1

[8] = compound: COC(=O)[C@H](CCSC)NC(=O)C1=C(C=C(C=C1)NC[C@H](CS)N)C2=CC=CC=C2
In short: as §1

alisertib = compound: COc1cc(Nc2ncc3c(n2)-c2ccc(Cl)cc2C(c2c(F)cccc2OC)=NC3)ccc1C(=O)O [alisertib]
In short: as §1

[9] = compound: COc1cc2nc(-c3cc(F)ccc3O)nc(N[C@@H]3CNC[C@H]3C(C)(C)O)c2cc1OC
In short: as §1

gefitinib = compound: COc1cc2ncnc(Nc3ccc(F)c(Cl)c3)c2cc1OCCCN1CCOCC1 [gefitinib]
In short: as §1

Measured: log2 fold change

ISY1 isoform 1 (UniProt Q9ULR0)
active: [7] 0.366
inactive: vemurafenib -0.186 | [1] 0.034 | barasertib 0.018 | [2] 0.066 | volasertib -0.025 | [3] -0.012 | [4] -0.101 | [5] 0.02 | saracatinib 0.026 | sotrastaurin 0.032 | alvocidib -0.05 | Tubastatin A -0.03 | [6] 0.013 | defactinib 0.082 | encorafenib -0.03 | [8] -0.149 | alisertib -0.012 | [9] 0.016 | gefitinib 0.075

GTF2A1 (UniProt P52655)
inactive: vemurafenib -0.028 | [1] 0.01 | barasertib 0.018 | [2] 0.042 | volasertib 0.035 | [3] 0.015 | [4] 0.033 | [5] -0.042 | saracatinib -0.004 | sotrastaurin 0.024 | alvocidib 0.165 | Tubastatin A 0.006 | [6] -0.047 | defactinib 0.033 | [7] 0.048 | encorafenib -0.005 | [8] -0.026 | alisertib -0.029 | [9] -0.024 | gefitinib 0.008

HLTF (UniProt Q14527)
Sequence of UniProt Q14527 (Q14527 whole entry, looked up): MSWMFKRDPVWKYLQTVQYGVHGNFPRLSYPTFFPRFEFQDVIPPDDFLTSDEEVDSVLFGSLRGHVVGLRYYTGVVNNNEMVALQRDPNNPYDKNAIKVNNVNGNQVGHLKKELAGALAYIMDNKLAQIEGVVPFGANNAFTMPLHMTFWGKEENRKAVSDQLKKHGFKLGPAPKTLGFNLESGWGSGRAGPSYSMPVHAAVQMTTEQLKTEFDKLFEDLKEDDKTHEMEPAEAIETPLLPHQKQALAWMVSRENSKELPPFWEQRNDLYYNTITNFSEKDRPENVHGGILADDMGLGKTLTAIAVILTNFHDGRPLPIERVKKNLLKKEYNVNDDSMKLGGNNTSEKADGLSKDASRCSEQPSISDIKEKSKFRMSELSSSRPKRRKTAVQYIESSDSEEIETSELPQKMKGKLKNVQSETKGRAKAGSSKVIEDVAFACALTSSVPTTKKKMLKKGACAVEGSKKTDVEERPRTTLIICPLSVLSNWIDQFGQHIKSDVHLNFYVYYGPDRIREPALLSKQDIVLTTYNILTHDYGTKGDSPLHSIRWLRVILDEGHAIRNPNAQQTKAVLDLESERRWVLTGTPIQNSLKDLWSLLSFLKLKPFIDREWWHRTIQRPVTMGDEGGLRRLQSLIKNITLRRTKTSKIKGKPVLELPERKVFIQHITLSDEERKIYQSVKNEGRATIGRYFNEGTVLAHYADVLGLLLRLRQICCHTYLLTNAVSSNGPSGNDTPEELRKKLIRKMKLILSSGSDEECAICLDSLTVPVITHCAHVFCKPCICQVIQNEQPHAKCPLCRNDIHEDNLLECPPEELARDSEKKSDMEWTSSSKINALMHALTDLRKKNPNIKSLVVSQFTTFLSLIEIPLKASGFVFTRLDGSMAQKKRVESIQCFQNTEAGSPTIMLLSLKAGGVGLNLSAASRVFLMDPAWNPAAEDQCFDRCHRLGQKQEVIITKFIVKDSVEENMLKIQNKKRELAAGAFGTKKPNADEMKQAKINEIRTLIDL
inactive: vemurafenib -0.008 | [1] -0.044 | barasertib 0.077 | [2] -0.002 | volasertib -0.043 | [3] 0.028 | [4] -0.024 | [5] 0.073 | saracatinib 0.004 | sotrastaurin 0.017 | alvocidib -0.027 | Tubastatin A -0.083 | [6] -0.001 | defactinib 0.028 | [7] 0.025 | encorafenib 0.004 | [8] 0.104 | alisertib 0.048 | [9] 0.01 | gefitinib 0.076

IGF2BP3 (UniProt O00425)
Sequence of UniProt O00425 (O00425 whole entry, looked up): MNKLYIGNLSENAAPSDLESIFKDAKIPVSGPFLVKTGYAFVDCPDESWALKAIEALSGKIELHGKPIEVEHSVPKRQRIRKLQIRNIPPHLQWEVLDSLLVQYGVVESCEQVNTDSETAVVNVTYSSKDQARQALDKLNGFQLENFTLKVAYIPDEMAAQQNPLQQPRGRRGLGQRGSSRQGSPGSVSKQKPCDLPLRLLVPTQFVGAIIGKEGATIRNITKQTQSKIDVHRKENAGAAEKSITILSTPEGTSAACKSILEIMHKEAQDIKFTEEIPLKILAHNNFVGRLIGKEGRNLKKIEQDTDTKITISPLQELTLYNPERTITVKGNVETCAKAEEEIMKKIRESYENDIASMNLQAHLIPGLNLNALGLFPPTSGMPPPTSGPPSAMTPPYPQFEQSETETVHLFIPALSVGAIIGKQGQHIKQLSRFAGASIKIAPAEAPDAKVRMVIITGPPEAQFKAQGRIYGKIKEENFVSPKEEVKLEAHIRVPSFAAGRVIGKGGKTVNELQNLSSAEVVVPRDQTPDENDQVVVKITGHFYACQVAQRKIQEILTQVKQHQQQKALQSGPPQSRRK
inactive: vemurafenib 0.024 | [1] 0.006 | barasertib 0.016 | [2] -0.106 | volasertib -0.025 | [3] -0.016 | [4] -0.062 | [5] -0.022 | saracatinib 0.026 | sotrastaurin 0.011 | alvocidib 0.012 | Tubastatin A -0.147 | [6] -0.022 | defactinib -0.028 | [7] -0.016 | encorafenib -0.022 | [8] 0.218 | alisertib 0.006 | [9] -0.003 | gefitinib -0.017

HNRNPUL1 (UniProt Q9BUJ2)
Sequence of UniProt Q9BUJ2 (Q9BUJ2 whole entry, looked up): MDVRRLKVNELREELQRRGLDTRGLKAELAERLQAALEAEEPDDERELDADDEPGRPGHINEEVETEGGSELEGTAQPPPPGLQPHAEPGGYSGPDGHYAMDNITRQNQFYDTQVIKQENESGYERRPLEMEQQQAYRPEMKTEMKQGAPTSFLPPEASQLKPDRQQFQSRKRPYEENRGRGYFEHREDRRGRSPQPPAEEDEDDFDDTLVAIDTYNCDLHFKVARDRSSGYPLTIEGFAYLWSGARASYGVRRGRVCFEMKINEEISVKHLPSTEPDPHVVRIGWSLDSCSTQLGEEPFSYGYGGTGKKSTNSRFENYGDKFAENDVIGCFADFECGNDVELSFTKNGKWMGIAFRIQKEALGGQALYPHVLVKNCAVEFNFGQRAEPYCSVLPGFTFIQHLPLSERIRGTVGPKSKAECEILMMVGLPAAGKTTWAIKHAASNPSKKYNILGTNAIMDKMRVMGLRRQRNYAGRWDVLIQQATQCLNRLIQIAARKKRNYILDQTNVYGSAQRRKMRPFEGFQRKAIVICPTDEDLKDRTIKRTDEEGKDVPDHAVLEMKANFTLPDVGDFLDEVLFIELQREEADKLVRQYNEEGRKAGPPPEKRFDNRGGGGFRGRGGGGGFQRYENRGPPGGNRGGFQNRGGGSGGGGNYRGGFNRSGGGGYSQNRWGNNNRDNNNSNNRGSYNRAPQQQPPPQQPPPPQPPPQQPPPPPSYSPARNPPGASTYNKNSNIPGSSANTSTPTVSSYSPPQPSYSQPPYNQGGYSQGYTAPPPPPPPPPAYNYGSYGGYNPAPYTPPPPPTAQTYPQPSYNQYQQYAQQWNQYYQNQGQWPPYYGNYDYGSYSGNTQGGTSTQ
inactive: vemurafenib -0.042 | [1] 0.005 | barasertib -0.004 | [2] -0.032 | volasertib 0.005 | [3] 0.034 | [4] 0.017 | [5] 0.019 | saracatinib 0.041 | sotrastaurin 0.014 | alvocidib 0.006 | Tubastatin A 0.01 | [6] -0.011 | defactinib 0.002 | [7] -0.027 | encorafenib 0.003 | [8] -0.003 | alisertib -0.012 | [9] 0.007 | gefitinib -0.015

HNRNPDL (UniProt O14979)
Sequence of UniProt O14979 (O14979 whole entry, looked up): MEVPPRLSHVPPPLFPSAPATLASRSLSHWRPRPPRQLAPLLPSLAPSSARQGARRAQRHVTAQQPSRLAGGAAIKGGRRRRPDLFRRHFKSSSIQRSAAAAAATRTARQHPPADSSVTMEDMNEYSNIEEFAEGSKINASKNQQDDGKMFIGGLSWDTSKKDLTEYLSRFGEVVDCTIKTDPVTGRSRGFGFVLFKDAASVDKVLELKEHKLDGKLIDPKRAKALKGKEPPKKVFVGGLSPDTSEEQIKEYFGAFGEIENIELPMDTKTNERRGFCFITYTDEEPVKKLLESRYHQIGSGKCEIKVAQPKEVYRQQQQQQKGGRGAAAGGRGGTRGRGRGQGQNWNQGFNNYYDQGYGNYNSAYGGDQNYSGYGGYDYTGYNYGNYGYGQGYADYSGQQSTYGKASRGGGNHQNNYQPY
inactive: vemurafenib -0.039 | [1] 0.026 | barasertib -0.03 | [2] 0.008 | volasertib -0.002 | [3] 0.003 | [4] 0.043 | [5] 0.018 | saracatinib -0.036 | sotrastaurin -0.098 | alvocidib 0.01 | Tubastatin A -0.017 | [6] 0.018 | defactinib -0.006 | [7] -0.002 | encorafenib -0.028 | [8] -0.017 | alisertib 0.04 | [9] -0.005 | gefitinib -0.029

IRF2BPL (UniProt Q9H1B7)
inactive: vemurafenib -0.039 | [1] 0.026 | barasertib 0.024 | [2] 0.04 | volasertib 0.001 | [3] 0.022 | [4] -0.195 | [5] 0.111 | saracatinib 0.025 | sotrastaurin -0.005 | alvocidib -0.076 | Tubastatin A -0.047 | [6] 0.01 | defactinib -0.007 | [7] 0.048 | encorafenib -0.017 | [8] -0.06 | alisertib -0.031 | [9] -0.013 | gefitinib -0.05

GON4L (UniProt Q3T8J9)
inactive: vemurafenib 0 | [1] 0.054 | barasertib 0.097 | [2] -0.064 | volasertib -0.018 | [3] 0.02 | [4] -0.104 | [5] -0.027 | saracatinib -0.019 | sotrastaurin 0.016 | alvocidib 0.019 | Tubastatin A -0.114 | [6] 0.028 | defactinib -0.001 | [7] 0.007 | encorafenib 0.092 | [8] 0.107 | alisertib -0.015 | [9] -0.027 | gefitinib -0.074

HMGN4 (UniProt O00479)
active: [4] 1.29
inactive: vemurafenib -0.015 | [1] 0.016 | barasertib -0.003 | [2] 0.453 | volasertib 0.003 | [3] 0.022 | [5] -0.595 | saracatinib -0.173 | sotrastaurin -0.099 | alvocidib 0.581 | Tubastatin A -0.001 | [6] 0.01 | defactinib 0.122 | [7] 0.235 | encorafenib -0.072 | [8] -0.046 | alisertib -0.074 | [9] -0.036 | gefitinib 0.111

HMGN5 (UniProt P82970)
Sequence of UniProt P82970 (P82970 whole entry, looked up): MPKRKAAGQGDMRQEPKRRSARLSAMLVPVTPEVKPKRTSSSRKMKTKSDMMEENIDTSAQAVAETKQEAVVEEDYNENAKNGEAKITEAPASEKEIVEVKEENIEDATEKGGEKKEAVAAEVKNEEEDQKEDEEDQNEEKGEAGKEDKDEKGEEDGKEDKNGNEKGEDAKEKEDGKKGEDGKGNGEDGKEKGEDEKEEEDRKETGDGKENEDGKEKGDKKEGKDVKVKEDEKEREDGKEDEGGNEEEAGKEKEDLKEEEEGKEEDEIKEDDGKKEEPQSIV
inactive: vemurafenib -0.007 | [1] -0.011 | barasertib -0.044 | [2] 0.016 | volasertib 0.013 | [3] -0.044 | [5] -0.164 | saracatinib -0.027 | sotrastaurin -0.029 | alvocidib 0.04 | Tubastatin A 0.045 | [6] -0.029 | defactinib 0.051 | [7] 0.018 | encorafenib -0.029 | [8] -0.023 | alisertib -0.036 | [9] 0.006 | gefitinib -0.028
active: [4] 0.3

GTF3C3 (UniProt Q9Y5Q9)
Sequence of UniProt Q9Y5Q9 (Q9Y5Q9 whole entry, looked up): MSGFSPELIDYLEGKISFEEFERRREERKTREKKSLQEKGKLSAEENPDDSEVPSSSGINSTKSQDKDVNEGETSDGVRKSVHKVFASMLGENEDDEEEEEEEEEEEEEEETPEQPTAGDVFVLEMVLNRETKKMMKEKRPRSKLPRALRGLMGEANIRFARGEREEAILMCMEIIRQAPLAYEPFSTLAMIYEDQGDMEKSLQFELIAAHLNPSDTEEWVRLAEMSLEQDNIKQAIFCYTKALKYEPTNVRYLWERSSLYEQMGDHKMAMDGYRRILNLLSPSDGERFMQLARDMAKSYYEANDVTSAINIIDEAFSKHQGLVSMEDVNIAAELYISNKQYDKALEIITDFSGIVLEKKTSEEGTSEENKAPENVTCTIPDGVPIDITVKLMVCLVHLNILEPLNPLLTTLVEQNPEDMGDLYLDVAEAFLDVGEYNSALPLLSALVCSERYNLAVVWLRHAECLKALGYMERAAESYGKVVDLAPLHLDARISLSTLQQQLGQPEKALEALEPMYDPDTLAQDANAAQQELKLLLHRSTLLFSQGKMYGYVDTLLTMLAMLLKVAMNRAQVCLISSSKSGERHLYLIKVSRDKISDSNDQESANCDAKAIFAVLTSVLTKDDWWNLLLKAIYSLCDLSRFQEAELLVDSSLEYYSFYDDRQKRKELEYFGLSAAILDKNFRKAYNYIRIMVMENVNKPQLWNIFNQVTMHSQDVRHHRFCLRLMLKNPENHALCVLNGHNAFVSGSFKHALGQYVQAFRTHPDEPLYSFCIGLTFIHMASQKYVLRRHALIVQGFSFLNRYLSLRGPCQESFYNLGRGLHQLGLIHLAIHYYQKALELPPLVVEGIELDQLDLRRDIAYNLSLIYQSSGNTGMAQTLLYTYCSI
inactive: vemurafenib 0.062 | [1] 0.06 | barasertib 0.01 | [2] -0.088 | volasertib -0.014 | [3] 0.003 | [4] -0.158 | [5] 0.005 | saracatinib 0.049 | sotrastaurin -0.013 | alvocidib -0.018 | Tubastatin A -0.147 | [6] 0.043 | defactinib -0.007 | [7] 0.04 | encorafenib -0.001 | [8] 0.065 | alisertib -0.006 | [9] 0.02 | gefitinib -0.006

HIST2H2AA3 (UniProt Q6FI13)
active: [4] 0.694
inactive: vemurafenib -0.078 | [1] 0.028 | barasertib -0.012 | [2] -0.007 | volasertib -0.006 | [3] 0.012 | [5] -0.217 | saracatinib -0.034 | sotrastaurin -0.116 | alvocidib 0.202 | Tubastatin A 0.092 | [6] -0.002 | defactinib -0.032 | [7] 0.277 | encorafenib -0.027 | [8] 0.086 | alisertib -0.097 | [9] -0.027 | gefitinib -0.086

H4C1 (UniProt P62805)
active: Tubastatin A 0.373 | [7] 0.569
inactive: vemurafenib -0.013 | [1] 0.087 | barasertib 0.079 | [2] -0.055 | volasertib 0.027 | [3] 0.079 | [4] 0.268 | [5] -0.01 | saracatinib -0.094 | sotrastaurin -0.059 | alvocidib -0.101 | [6] -0.023 | defactinib -0.02 | encorafenib 0.038 | [8] 0.051 | alisertib 0.018 | [9] 0.012 | gefitinib -0.008

KCT2 (UniProt Q8NC54)
active: [4] -0.374
inactive: vemurafenib 0.046 | [1] 0.023 | barasertib 0.127 | [2] 0.054 | volasertib -0.001 | [3] -0.038 | [5] 0.153 | saracatinib 0.089 | sotrastaurin 0.038 | alvocidib -0.137 | Tubastatin A 0.029 | [6] -0.001 | defactinib -0.012 | [7] 0.013 | encorafenib 0.031 | [8] -0.035 | alisertib 0.077 | [9] 0 | gefitinib -0.037

GTF2I (UniProt P78347)
Sequence of UniProt P78347 (P78347 whole entry, looked up): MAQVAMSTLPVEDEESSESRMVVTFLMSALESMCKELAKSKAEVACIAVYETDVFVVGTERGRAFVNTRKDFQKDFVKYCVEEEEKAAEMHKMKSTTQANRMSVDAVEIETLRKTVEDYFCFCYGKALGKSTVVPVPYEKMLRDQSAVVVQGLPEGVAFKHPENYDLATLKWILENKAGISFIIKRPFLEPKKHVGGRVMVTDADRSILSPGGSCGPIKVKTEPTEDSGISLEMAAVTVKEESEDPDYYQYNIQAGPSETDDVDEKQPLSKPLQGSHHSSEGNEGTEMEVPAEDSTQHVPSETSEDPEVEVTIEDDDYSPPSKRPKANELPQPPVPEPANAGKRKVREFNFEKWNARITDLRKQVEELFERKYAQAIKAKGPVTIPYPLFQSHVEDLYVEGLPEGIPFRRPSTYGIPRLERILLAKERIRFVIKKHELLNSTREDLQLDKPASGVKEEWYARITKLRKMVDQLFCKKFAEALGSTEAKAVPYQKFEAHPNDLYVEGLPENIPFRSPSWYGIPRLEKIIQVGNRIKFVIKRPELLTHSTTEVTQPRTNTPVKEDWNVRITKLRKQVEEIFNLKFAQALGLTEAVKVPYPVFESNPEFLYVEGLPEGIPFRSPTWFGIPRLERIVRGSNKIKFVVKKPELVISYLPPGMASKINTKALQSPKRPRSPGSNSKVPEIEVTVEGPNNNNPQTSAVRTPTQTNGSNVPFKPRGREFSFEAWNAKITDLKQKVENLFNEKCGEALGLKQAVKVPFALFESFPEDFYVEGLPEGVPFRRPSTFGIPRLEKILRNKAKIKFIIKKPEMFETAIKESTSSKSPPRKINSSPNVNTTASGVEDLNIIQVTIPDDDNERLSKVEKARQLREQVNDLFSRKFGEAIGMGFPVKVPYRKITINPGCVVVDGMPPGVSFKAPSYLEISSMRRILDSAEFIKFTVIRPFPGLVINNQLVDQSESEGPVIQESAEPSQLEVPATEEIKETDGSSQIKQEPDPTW
inactive: vemurafenib -0.004 | [1] 0.031 | barasertib 0.034 | [2] -0.055 | volasertib -0.036 | [3] 0.005 | [4] -0.054 | [5] -0.033 | saracatinib 0.014 | sotrastaurin 0.01 | alvocidib 0.05 | Tubastatin A -0.096 | [6] 0.012 | defactinib 0.018 | [7] -0.035 | encorafenib 0.015 | [8] 0.14 | alisertib 0.011 | [9] 0.004 | gefitinib -0.01

HDLBP, A0A024R4E5
inactive: vemurafenib 0.008 | [1] 0.024 | barasertib -0.017 | [2] 0.016 | volasertib -0.04 | [3] 0.011 | [4] -0.018 | [5] -0.008 | saracatinib -0.002 | sotrastaurin 0.004 | alvocidib -0.004 | Tubastatin A -0.082 | [6] 0.01 | defactinib 0.001 | [7] 0.004 | encorafenib 0.028 | [8] 0.073 | alisertib -0.005 | [9] 0.003 | gefitinib 0.003

— the supplement of paper PMC10849652
